# From PubChem BioAssay (NCI)
# About 79,000 compounds went through this panel and 15% of them were active in at least one assay; those are over-represented in the sample as a whole. Active and inactive are the calls of the source. Cut-off read from the data, not from the text of the source: active = growth inhibition above about 70%; inactive = the rest.
# Assay: NCI Yeast Anticancer Drug Screen. Data for the mlh1 rad18 strain (AID 175)
# Conditions: S. cerevisiae mlh1 rad18 strain growth inhibition; at 50.0 µM; active compounds read high
# Outline: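 Compound-treated yeast growth, normalised to vehicle controls. Strain bears defined DNA repair mutations.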
row,Structure (SMILES),growth inhibition
1,O=C(O)C(c1ccccc1)C(O)C1CCCCC1 (centres undefined),4.5% (inactive)
2,CC(C)C1NC(C(=O)O)C(C)(C)S1 (centres undefined),-16.1% (inactive)
3,CCOC(=O)C(=O)Cc1ccccc1[N+](=O)[O-],38% (inactive)
4,CC(O)CCNC(=O)c1ccccc1 (centres undefined),-5% (inactive)
5,O=c1nc(Oc2ccccc2)nc2ccc(Cl)nn12,3.1% (inactive)
6,CS(=O)(=O)Nc1cccc(C(=O)NN)c1,14.4% (inactive)
7,C[C@]12CCC(=O)C(O)=C1CCC2=O,4.5% (inactive)
8,CC1=Nc2ccccc2S/C1=C(/C)NN,0.9% (inactive)
9,CC(C)(C)NC(=O)NCC1CCCC1NC(=O)NC(C)(C)C (centres undefined),-10.4% (inactive)
10,O=c1c2ccccc2c(=O)n2n1C1CCC2C1,-6.15% (inactive)
11,O=C(Nc1cc(Cl)ccc1Cl)c1ccc(Cl)cc1,-12.7% (inactive)
12,CCOC(=O)Nc1ccn(C2OC(COC(C)=O)C(OC(C)=O)C2OC(C)=O)c(=O)n1 (centres undefined),8.3% (inactive)
13,CC(C)NCC1CCCO1 (centres undefined),-7.85% (inactive)
14,CSc1nc(Br)nc2c1ncn2C1CC(Oc2ccc(C)cc2)C(COc2ccc(C)cc2)O1 (centres undefined),-23.8% (inactive)
15,CCC1CCCCCC1=O (centres undefined),-21.3% (inactive)
16,CS(=O)(=O)CC(O)(c1ccc(Cl)cc1)c1ccccn1 (centres undefined),3.8% (inactive)
17,Cc1cc(=O)n(-c2ccc(-c3ccc(-n4c(C)c(C(=O)O)c(C)cc4=O)cc3)cc2)c(C)c1C(=O)O,27.6% (inactive)
18,COc1ccc(C(C)=O)cc1CO/N=C1\CSCc2ccccc21,12.2% (inactive)
19,O=C(CC/[N+]([O-])=C/c1ccccc1)OCc1ccccc1,52.5% (inactive)
